Source: PubChem BioAssay AID1259318 (Sanford-Burnham Center for Chemical Genomics, 2017)
Among all 370,000 compounds or so, about 3,000 (0.81%) were called active. This is one part of a sample in which actives are shown more often than they occur.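 Rule for the calls: active = activity above about 14% (limit read from the data; passing the limit was not always enough); inactive = the rest.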

What follows are molecules tested against Nuclear receptor subfamily 1 group D member 1 (Homo sapiens) (UniProt P20393) (assay: modulators of Rev-erb alpha DNA binding, primary screen, biochemical, FITC-DNA, fluorescence polarization, uHTS (AID 1259318;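 note: 0% = DMSO wells with 35 nM protein and 100% = DMSO wells with 750 nM protein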)). Details: Rev-erbα–FITC-DNA binding, 90 min, at 10 µM, active compounds read high.
Nuclear receptor subfamily 1 group D member 1 (Homo sapiens), sequence (P20393 whole entry, looked up): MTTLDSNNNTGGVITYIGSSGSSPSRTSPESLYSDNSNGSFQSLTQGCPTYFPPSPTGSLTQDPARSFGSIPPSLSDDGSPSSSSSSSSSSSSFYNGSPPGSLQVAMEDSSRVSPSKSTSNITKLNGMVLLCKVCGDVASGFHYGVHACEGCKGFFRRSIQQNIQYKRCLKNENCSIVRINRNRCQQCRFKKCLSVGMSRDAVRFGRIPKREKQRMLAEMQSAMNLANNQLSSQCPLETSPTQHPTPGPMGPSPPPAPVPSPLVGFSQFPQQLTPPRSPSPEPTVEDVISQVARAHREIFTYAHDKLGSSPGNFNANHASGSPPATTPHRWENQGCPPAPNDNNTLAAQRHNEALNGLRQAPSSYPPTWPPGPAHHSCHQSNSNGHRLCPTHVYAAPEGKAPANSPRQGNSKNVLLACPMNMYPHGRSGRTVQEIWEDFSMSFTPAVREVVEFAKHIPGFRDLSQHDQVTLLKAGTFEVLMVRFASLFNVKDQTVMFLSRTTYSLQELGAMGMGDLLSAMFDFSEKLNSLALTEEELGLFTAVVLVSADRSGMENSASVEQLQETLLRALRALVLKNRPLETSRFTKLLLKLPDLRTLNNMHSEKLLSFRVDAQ

Row | SMILES | activity
1 | Cn1c(-c2sccc2OCc2cccc(C(F)(F)F)c2)n[nH]c1=S | -0.5% (inactive)
2 | Cc1ccc(S(=O)(=O)N(Cc2cc3ccccc3[nH]c2=O)CC2CCCO2)cc1 (configuration not stated) | -1.97% (inactive)
3 | CC(=O)N1CCCN(C2=Nc3ccccc3Sc3ccccc32)CC1 | -0.32% (inactive)
4 | O=C(O[C@@H]1[C@H](Cc2ccccc2)NS(=O)(=O)[C@H]2C[C@@H]3C=C[C@]12O3)c1ccccc1Br | 4.17% (inactive)
5 | Clc1ccc(-n2c(COc3ccccc3)nnc2SCc2nc3ccccc3[nH]2)cc1 | -0.37% (inactive)
6 | O=C(NCc1ccco1)C1CCCN(S(=O)(=O)c2ccc(Cl)s2)C1 (configuration not stated) | -2.05% (inactive)
7 | C=CCN(N=Nc1cccc([N+](=O)[O-])c1)c1cccc([N+](=O)[O-])c1 | 9.23% (inactive)
8 | COc1ccc(C2(C#N)CCC(C(=O)O)CC2)cc1OC1CCCC1 (configuration not stated) | -2.5% (inactive)
9 | CC(=O)OCC(=O)[C@@]1(O)CCC2C3CCC4=CC(=O)C=C[C@]4(C)[C@@]3(F)[C@@H](O)C[C@@]21C (some centres not stated) | -0.05% (inactive)
10 | CCCC(=O)Nc1ncnc2c1ncn2C1O[C@@H]2COP(=O)(O)O[C@H]2[C@H]1OC(=O)CCC (some centres not stated) | -3.72% (inactive)
11 | COc1ccc(CNC(=O)COC(=O)/C=C/c2ccc(S(=O)(=O)N3CCOCC3)cc2)cc1 | -0.37% (inactive)
12 | CC(C)NC(=O)COCc1cc(-c2ccc3c(c2)OCO3)on1 | 3.84% (inactive)
13 | CCOC(=O)c1ccc(NC(=O)c2c(N)n(C)c(=O)[nH]c2=O)cc1 | 2.83% (inactive)
14 | COc1ccc(-c2c(C#Cc3ccsc3)c3cc(-c4ccc(CN5CCOCC5)cc4)ccc3n2C)cc1 | 3.65% (inactive)
15 | CS(=O)(=O)c1ccc(-c2nnn(CC(=O)Nc3ccc4c(c3)OCCO4)n2)cc1 | 6.46% (inactive)
16 | Cc1ccc2c(cnn2C(=O)CCC(=O)NC2CCCC2)c1 | 8.51% (inactive)
17 | COC(=O)c1cccc(Cn2ccc3ccc(-c4ccc5ccn(C(=O)c6ccccc6C)c5c4)cc32)c1 | 40% (active)
18 | NC1=NC(c2ccc([N+](=O)[O-])cc2)N(c2ccc(F)cc2)C(N)=N1 (configuration not stated) | 5.54% (inactive)
19 | CC(=O)c1c(N2CCOCC2)nc(=S)n(Cc2ccccc2)c1C | -2.43% (inactive)

Row | SMILES | activity
20 | O=C(Cn1c(=O)sc2ccccc21)Nc1ccc2c(c1)OCCO2 | 2.42% (inactive)
21 | COc1ccc(-c2nn(C)c(=O)c3ccccc23)cc1NC(=O)COc1ccccc1 | 25.4% (active)
22 | COc1ccc(N2CCN(CCNS(=O)(=O)c3ccc(C(C)(C)C)cc3)CC2)cc1 | 5.09% (inactive)
23 | O=C(O)c1ccn(COc2ccc(Br)cc2)n1 | -0.74% (inactive)
24 | COc1ccc(S(=O)(=O)N2CCOCC2)cc1C(=O)NC1CCCCC1 | -1.23% (inactive)
25 | Cc1nn2cc(-c3ccc(Cl)cc3)cnc2c1Br | 5.5% (inactive)
26 | COc1ccc(N(Cc2ccc(N(C)C)cc2)C(=O)c2ccc(S(C)(=O)=O)cc2)cc1 | -2.66% (inactive)
27 | CCOC(=O)C1CCN(C(=O)C(C)(C)NC(=O)Nc2ccc(F)c(F)c2)CC1 | -2.08% (inactive)
28 | CCN1C(=O)/C(=C\N2CCN(c3cccc(Cl)c3)CC2)SC1=S | 877% (active)
29 | CCC1(C)NC(=O)N(CC(=O)N2CCN(c3cccc(Cl)c3)CC2)C1=O (configuration not stated) | -2.92% (inactive)
30 | COc1ccc(C(=O)NCC2CCCCC2)cc1S(=O)(=O)N1CCCC1 | 3.18% (inactive)
31 | Cc1cc(C)c(/C=C2\C(=O)Nc3ccccc32)[nH]1 | 22.7% (active)
32 | COc1ccc(CNC(=O)c2cc(=O)c3c(C)cc(C)cc3o2)cc1 | -1.71% (inactive)
33 | O=C(CN1C(=O)COc2ccccc21)Nc1ccc(F)cc1 | -4.74% (inactive)
34 | CCc1c(-c2ccc(F)cc2)ncn1Cc1cccc(-c2ccccc2)c1 | -5.19% (inactive)
35 | CCCN(CCC)CCCNC(=O)CNC(=O)c1nn(-c2ccc(OC)cc2)c(=O)c2ccccc12 | 2.42% (inactive)
36 | CC(C)OCCCNC(=O)CN1C(=O)/C(=C/c2ccccc2F)Oc2ccccc21 | 25% (active)
37 | COc1ccc(CNC(=O)C2CCN(C(=O)c3ccccc3)CC2)cc1 | 1.27% (inactive)
38 | COc1ccc(CNC(=O)CCC(=O)Nc2nnc(C(C)C)s2)cc1 | -2.06% (inactive)

Row | SMILES | activity
39 | CO/N=C(/C(=O)N[C@@H]1C(=O)N2C(C(=O)O)=C(CSc3nc(=O)c(O)nn3C)CS[C@H]12)c1csc(N)n1 | -8.75% (inactive)
40 | CC1(C)CC2CC(C)(CN2c2ncnc3ccc(Br)cc23)C1 (configuration not stated) | 20.4% (active)
41 | CCOC(=O)c1sc(NC(=O)CCN2CCOCC2)c(C(=O)OCC)c1C | 30.6% (active)
42 | C=CCNC(=O)c1ccc2c3n(nc2c1)-c1ccc(C)cc1CO3 | 0.44% (inactive)
43 | COc1cccc(-c2ccc(C#N)c(SCC(=O)NCCc3ccc(Cl)cc3)n2)c1 | 29.2% (active)
44 | CCC(C(=O)NC1CCCCC1)N(C(=O)c1snc(C(N)=O)c1N)c1ccc(OC)cc1OC (configuration not stated) | 2.92% (inactive)
45 | Cc1ccc(N(C(=O)Cc2cccs2)C2C=CS(=O)(=O)C2)cc1Cl (configuration not stated) | 8.02% (inactive)
46 | CCn1c(=O)cc(SCC(=O)NCCC2=CCCCC2)c2ccccc21 | -0.99% (inactive)
47 | COc1cc(OC)c(N2CC(C(=O)Nc3cc(Cl)ccc3N3CCOCC3)CC2=O)cc1Cl (configuration not stated) | 15.7% (active)
48 | CCc1ccc2c(c1)cc(CN(C(=S)Nc1ccccc1Cl)C1CC1)c1nnnn12 | 18.7% (active)
49 | Cc1cc(=O)oc(C)c1C(=O)N1CCCCC1 | 20.1% (active)
50 | Cc1ccc(SCC2=NNC(=O)C2)cc1 | -1.27% (inactive)
51 | CCN(CC)c1ccc(/C=N/NC(=O)CNC(=O)c2cccs2)cc1 | 0.7% (inactive)
52 | COCCCNC(=O)CN1CCN(Cc2ccccc2Cl)C1=O | -7.51% (inactive)
53 | COc1cc2c(cc1NC(=O)COC(=O)/C=C/c1ccccc1)oc1ccccc12 | -1.34% (inactive)
54 | Cc1cc(C)c(C(=O)CSc2nc(C)cc(=O)[nH]2)c(C)c1 | -1.57% (inactive)
55 | Oc1ccc2ccc3cccc[n+]3c2c1 | 34.3% (active)
56 | Cn1nccc1NS(=O)(=O)c1ccc(F)cc1 | 3.3% (inactive)
57 | COc1ccc(S(=O)(=O)N2CCOCC2)cc1NC(=O)CSc1ncnc2ccccc12 | -2.02% (inactive)
